# Sampled rows, rich in hits. Any-hit rate of the full collection: about 1.5%.
# cytoskel mod: modifiers of cytoskeleton assembly; AID 836; HUVEC TNFa F-actin phalloidin imaging, high content; inhibition, % at 2 µM; 91,000 tested, 0.18% active;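 active = inhibition above the batch mean plus 3 SD and confirmed as a hit by visual image inspection, cut at about 30% in these data, passing the limit was not always enough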
# Measles CPE: protection of cells from measles virus; Measles virus-infected cells, CPE protection, absorbance; AID 841; protection (pct of control), % at 4 µM; 140,000 tested, 1.5% active; in the data active = protection mostly above about 24%, no sharp cut-off; inactive = mostly below about 26%
# Numbers stand for hits; – = inactive; · = no result shown.
SMILES,cytoskel mod,Measles CPE
CC1(C)Cc2c(sc3nc(N/N=C/c4ccccc4)[nH]c(=O)c23)CO1,·,21
Cc1[nH]n(-c2ncc(-c3ccccc3)s2)c(=O)c1C(c1ccc(Br)cc1)C(C#N)C#N (stereo unspecified),·,–
Cc1ccc(OC2=NS(=O)(=O)c3ccccc32)cc1,·,28
CC(C)NC(=S)N/N=C1\CCCCC1C1CCCCC1 (stereo unspecified),–,–
COC(=O)c1ccc(=O)n(Cc2ccco2)c1,·,–
O=C1c2ccccc2C(=O)N1CCc1csc(-c2ccccc2)n1,–,39
Cn1c(=O)oc2cc(S(=O)(=O)Nc3cccc(F)c3)ccc21,·,–
CC1(C)Cc2c(sc(NC(=O)C(C)(C)C)c2C#N)C(C)(C)N1,76.2,–
CCC(C)NC(=O)CSC1=Nc2ccccc2C2=NC(CC(=O)NCc3ccc(F)cc3)C(=O)N12 (stereo unspecified),–,–
CC(=O)Nc1ccc(Sc2ncnc3scc(-c4ccccc4)c23)cc1,·,–
O=C(Cc1ccccc1)Nc1ccc(SC(F)F)cc1,·,–
O=C(Cc1ccc2c(c1)CCCC2)Nc1ccc2ccccc2c1,·,–
Cc1ccnc(N2C(=O)C3C4CC(C(Br)C4Br)C3C2=O)c1 (stereo unspecified),–,–
Cc1c(NC(=O)COC(=O)c2cc(-c3ccc(-c4ccccc4)cc3)nc3ccccc23)c(=O)n(-c2ccccc2)n1C,·,38
O=C(NCc1ccco1)/C(=C\c1cccnc1)NC(=O)c1ccccc1F,·,–
Cc1ccc(/C=N/N2CCN(c3ccc(Cl)cc3)CC2)o1,–,–
CC(=O)C1=C(C)Nc2ncnn2C1c1ccccc1Cl (stereo unspecified),–,101
COC(=O)c1cc(Br)c(=O)n(Cc2ccco2)c1,–,37.1
COc1cc(NC(=O)Cc2cccs2)ccc1-n1cnnn1,–,29.0
CCC(CC)C(=O)Nc1cc(C(=O)NCCc2ccccc2)ccc1Cl,–,–
Cc1ccc(NS(=O)(=O)c2cc(NC(=O)c3cc4c(s3)CCCC4)ccc2C)c(C)c1,·,–
O=C(NCc1ccc(F)cc1)c1ccc(S(=O)(=O)Nc2cccc(C(F)(F)F)c2)cc1,·,–
COc1ccccc1Oc1c(C)oc2c(CN3CCN(CCO)CC3)c(O)ccc2c1=O,–,–
COc1cc(/C=C(\C#N)c2ccccn2)ccc1OCc1ccc(Cl)cc1,·,–
Cc1cccc(S(=O)(=O)c2c(N)n(/N=C/c3ccccc3)c3nc4ccccc4nc23)c1,–,60
SMILES,cytoskel mod,Measles CPE
O=C(CSc1nnc(-c2cccnc2)n1Cc1ccccc1)NCc1ccccc1,–,–
COc1ccc(C(=O)c2ccc(OC)c(OC)c2)cc1OC,·,–
OCCN1CCN(c2nc(-c3ccccc3)c3cc(Cl)ccc3n2)CC1,–,63.4
CCOCCCNCc1cc(Br)ccc1OCc1ccccc1,·,–
CCOC(=O)c1ccc(Nc2nc(=O)c3cccnc3s2)cc1,–,71
CCNS(=O)(=O)c1ccc(NC(=O)c2cc(C(F)(F)F)nn2C)cc1,–,101
CCN(CC)CCNc1nc(-c2ccccc2)nnc1C(F)(F)F,–,42.8
Cc1cccc(-n2c(C)cc(/C=N/NC(=O)c3ccc(CN4CCOCC4)cc3)c2C)c1,–,–
O=C1c2ccccc2C(=O)N1CCc1csc(-c2ccc(F)cc2)n1,–,–
Cc1c(Br)c([N+](=O)[O-])nn1C(C)C(=O)N1CCCc2ccccc21 (stereo unspecified),–,–
COc1cc(OC)cc(C(=O)NCC(=O)OCC(=O)C(C)(C)C)c1,·,–
Cc1ccc(-c2nc3ccccc3c(=O)n2CCCN2CCOCC2)cc1,–,–
O=c1c2ccccc2nc(CSc2ncnc3nc[nH]c23)n1-c1cccc(C(F)(F)F)c1,–,26.9
CCN(CC)C(=O)Nc1c(C)n(C)n(-c2ccccc2)c1=O,–,–
O=C(COC(=O)c1cccnc1Cl)NCc1ccc2c(c1)OCO2,·,33
CC(=O)c1ccc(NS(=O)(=O)c2cccc(C)c2)cc1,–,41
Cc1ccc2[nH]c(=O)c(N3CCOCC3)c(-c3ccccc3)c2c1,–,78
CCc1nnc(NC(=O)c2cc(S(=O)(=O)N(CC)CC)ccc2Cl)s1,–,–
Cc1noc(C)c1COC(=O)Cc1ccc(Cl)c(Cl)c1,–,39.7

# Screens deposited in PubChem BioAssay by several laboratories.
